Test results as given in PubChem BioAssay (NCI).
About 83,000 compounds went through this panel and 20% of them were active in at least one assay; those are over-represented in the sample as a whole.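 Values shown are percent growth following 48 h exposure of cells in 96-well plates to a single concentration of compound; below 10 was considered active.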 Calls of active or inactive are those of the source.

What was measured:
Assay in all cases: NCI-60 one-dose screen, 48 h (100 = growth as untreated, 0 = no growth, -100 = all killed)
Details in all cases: 10 µM unless noted
NCI-H23 lung = tested on: NCI-H23 lung
NCI-H226 lung = tested on: NCI-H226 lung
NCI-H322M lung = tested on: NCI-H322M lung
HOP-62 NSCLC = tested on: HOP-62 NSCLC
NCI-H460 lung = tested on: NCI-H460 lung
HOP-92 NSCLC = tested on: HOP-92 NSCLC
NCI-H522 lung = tested on: NCI-H522 lung
A549/ATCC NSCLC = tested on: A549/ATCC NSCLC
786-0 renal = tested on: 786-0 renal
DU-145 prostate = tested on: DU-145 prostate
K-562 leukemia = tested on: K-562 leukemia
MALME-3M melanoma = tested on: MALME-3M melanoma
MDA-MB-231 breast = tested on: MDA-MB-231 breast
RXF 393 renal = tested on: RXF 393 renal
SF-268 CNS = tested on: SF-268 CNS
SF-295 CNS = tested on: SF-295 CNS
SF-539 CNS = tested on: SF-539 CNS
UACC-257 melanoma = tested on: UACC-257 melanoma
M14 melanoma = tested on: M14 melanoma
COLO 205 colon = tested on: COLO 205 colon

Measured: growth

Cc1ccc(-c2nc([P+](c3ccccc3)(c3ccccc3)c3ccccc3)c(Nc3ccccc3)o2)cc1
active: NCI-H23 lung -6.49% | NCI-H322M lung 4.01% | HOP-62 NSCLC -16.4% | NCI-H460 lung -45.3% | HOP-92 NSCLC -14.4% | NCI-H522 lung -33.5% | A549/ATCC NSCLC 4.95% | 786-0 renal -24.5% | K-562 leukemia 0.731% | MALME-3M melanoma -44.1% | MDA-MB-231 breast -36.5% | RXF 393 renal -31.7% | SF-295 CNS -21% | SF-539 CNS -76.6% | UACC-257 melanoma -13.5% | M14 melanoma -40.4%
inactive: NCI-H226 lung 20.2% | DU-145 prostate 13.2% | SF-268 CNS 10.6%

CCOC(=O)C1=C(C)NC(=O)NC1c1c(Cl)n(-c2ccccc2)c2ccccc12 (stereo not given)
inactive: NCI-H23 lung 74.7% | NCI-H226 lung 86.5% | NCI-H322M lung 80.5% | HOP-62 NSCLC 86.7% | NCI-H460 lung 96.1% | HOP-92 NSCLC 59.5% | NCI-H522 lung 66% | A549/ATCC NSCLC 88.2% | 786-0 renal 83.1% | DU-145 prostate 85.7% | K-562 leukemia 43.4% | MALME-3M melanoma 86.2% | MDA-MB-231 breast 81.5% | RXF 393 renal 55.6% | SF-268 CNS 86.7% | SF-295 CNS 85.5% | SF-539 CNS 87.9% | UACC-257 melanoma 88.3% | M14 melanoma 86.5%

CCN(CC)CCCN1C(=O)c2c(c(C)c3c(oc4cc(OC)ccc43)c2C)C1=O
active: NCI-H226 lung -5.51% | 786-0 renal -79% | K-562 leukemia -31.5%
inactive: NCI-H23 lung 105% | NCI-H322M lung 94.2% | HOP-62 NSCLC 109% | NCI-H460 lung 92.6% | HOP-92 NSCLC 87.3% | NCI-H522 lung 104% | A549/ATCC NSCLC 92.5% | DU-145 prostate 112% | MALME-3M melanoma 85.3% | MDA-MB-231 breast 96% | RXF 393 renal 73% | SF-268 CNS 101% | SF-295 CNS 100% | SF-539 CNS 95.5% | UACC-257 melanoma 114% | M14 melanoma 108%

Cc1c(C(C)(C)O)cn2ncnc(Oc3ccc(NC(=O)Nc4ccc(Cl)c(C(F)(F)F)c4)cc3)c12
inactive: NCI-H23 lung 23.6% | NCI-H226 lung 65.5% | NCI-H322M lung 56.7% | HOP-62 NSCLC 65.4% | NCI-H460 lung 13.1% | NCI-H522 lung 11.6% | A549/ATCC NSCLC 32.8% | 786-0 renal 26.5% | DU-145 prostate 57.6% | K-562 leukemia 14.9% | MALME-3M melanoma 51.2% | MDA-MB-231 breast 32.2% | RXF 393 renal 39% | SF-268 CNS 45.3% | SF-295 CNS 16% | SF-539 CNS 25.9% | UACC-257 melanoma 66.5% | M14 melanoma 36.7%
active: HOP-92 NSCLC 4.28%

Cc1nc2sc(C(=O)Nc3cccc(Cl)c3C)c(N)c2cc1C(O)c1ccccc1 (stereo not given)
active: NCI-H460 lung 3.15% | NCI-H522 lung 4.83% | COLO 205 colon -0.762% | K-562 leukemia 6.05% | SF-539 CNS 0.0688%
inactive: NCI-H23 lung 19.8% | NCI-H226 lung 43.5% | NCI-H322M lung 49.8% | HOP-62 NSCLC 33.6% | A549/ATCC NSCLC 16.2% | 786-0 renal 16.5% | DU-145 prostate 10.7% | MALME-3M melanoma 50.2% | MDA-MB-231 breast 15.3% | RXF 393 renal 46.2% | SF-268 CNS 24% | SF-295 CNS 26.9% | UACC-257 melanoma 57%

COc1ccc(-c2nnc3n(C)c(=O)c4ccccc4n23)cc1O
inactive: NCI-H23 lung 41.4% | NCI-H226 lung 76.8% | NCI-H322M lung 44.6% | HOP-62 NSCLC 20.3% | NCI-H460 lung 12% | HOP-92 NSCLC 67.3% | NCI-H522 lung 15.6% | A549/ATCC NSCLC 16.5% | 786-0 renal 30.8% | DU-145 prostate 27.1% | MALME-3M melanoma 70.8% | MDA-MB-231 breast 36.4% | SF-268 CNS 54.1% | SF-295 CNS 11.6% | UACC-257 melanoma 49.8%
active: K-562 leukemia 9.1% | RXF 393 renal -11.7% | SF-539 CNS -3.83% | M14 melanoma 3.13%

CCCCCCCC/C=C\CCCCCCCCOc1ccccc1CC(=O)NCC[N+]1(C)CCOCC1
inactive: NCI-H23 lung 69.5% | NCI-H226 lung 62.3% | NCI-H322M lung 93.7% | HOP-62 NSCLC 50.6% | NCI-H460 lung 39.4% | HOP-92 NSCLC 67.2% | NCI-H522 lung 51% | A549/ATCC NSCLC 74.4% | 786-0 renal 55.6% | DU-145 prostate 85.3% | K-562 leukemia 56.9% | MALME-3M melanoma 100% | MDA-MB-231 breast 80.1% | RXF 393 renal 24.7% | SF-268 CNS 66.8% | SF-295 CNS 67.6% | SF-539 CNS 91.3% | UACC-257 melanoma 83.8%

[2H]C([2H])([2H])Oc1cccc(/C=C/C(=O)/C=C(/C=C/c2cccc(OC([2H])([2H])[2H])c2OC([2H])([2H])[2H])OB(F)F)c1OC([2H])([2H])[2H]
inactive: NCI-H23 lung 69.9% | NCI-H226 lung 95.4% | NCI-H322M lung 106% | HOP-62 NSCLC 99.5% | NCI-H460 lung 96.9% | HOP-92 NSCLC 102% | NCI-H522 lung 56.9% | A549/ATCC NSCLC 93.4% | 786-0 renal 85.2% | DU-145 prostate 88.3% | K-562 leukemia 65.2% | MALME-3M melanoma 75.9% | MDA-MB-231 breast 88% | RXF 393 renal 121% | SF-268 CNS 98% | SF-295 CNS 103% | SF-539 CNS 92.2% | UACC-257 melanoma 64.5% | M14 melanoma 92.8%
